Data from PubChem BioAssay (NCATS).
Several values for one entry are separate records, joined by “and”; a condition that tells them apart may be missing. Identical values can stand only once. Inconclusive results are not listed. Activity calls are given as the source filed them. Unless noted, calls come from the whole dose curve; as a rule, active = well fitted curve in the direction sought with a large enough effect; inconclusive = small, poorly fitted or top-dose-only effect, or another doubt; inactive = no such curve, though single readings can be large; an effect the other way counts as inactive or inconclusive.

Columns and labels:
[1] = biological target: Voltage-gated inwardly rectifying potassium channel KCNH2 (Homo sapiens) (UniProt Q12809); test: qHTS Assay for Small Molecule Inhibitors of the Human hERG Channel Activity (AID 588834);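 note: lower thallium flux fluorescence means stronger hERG block; nearly all actives have a fitted effect of over 50% in size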; note: potency is the fitted concentration of half-maximal effect
Chain of Voltage-gated inwardly rectifying potassium channel KCNH2 (Homo sapiens) (Q12809 whole entry, looked up): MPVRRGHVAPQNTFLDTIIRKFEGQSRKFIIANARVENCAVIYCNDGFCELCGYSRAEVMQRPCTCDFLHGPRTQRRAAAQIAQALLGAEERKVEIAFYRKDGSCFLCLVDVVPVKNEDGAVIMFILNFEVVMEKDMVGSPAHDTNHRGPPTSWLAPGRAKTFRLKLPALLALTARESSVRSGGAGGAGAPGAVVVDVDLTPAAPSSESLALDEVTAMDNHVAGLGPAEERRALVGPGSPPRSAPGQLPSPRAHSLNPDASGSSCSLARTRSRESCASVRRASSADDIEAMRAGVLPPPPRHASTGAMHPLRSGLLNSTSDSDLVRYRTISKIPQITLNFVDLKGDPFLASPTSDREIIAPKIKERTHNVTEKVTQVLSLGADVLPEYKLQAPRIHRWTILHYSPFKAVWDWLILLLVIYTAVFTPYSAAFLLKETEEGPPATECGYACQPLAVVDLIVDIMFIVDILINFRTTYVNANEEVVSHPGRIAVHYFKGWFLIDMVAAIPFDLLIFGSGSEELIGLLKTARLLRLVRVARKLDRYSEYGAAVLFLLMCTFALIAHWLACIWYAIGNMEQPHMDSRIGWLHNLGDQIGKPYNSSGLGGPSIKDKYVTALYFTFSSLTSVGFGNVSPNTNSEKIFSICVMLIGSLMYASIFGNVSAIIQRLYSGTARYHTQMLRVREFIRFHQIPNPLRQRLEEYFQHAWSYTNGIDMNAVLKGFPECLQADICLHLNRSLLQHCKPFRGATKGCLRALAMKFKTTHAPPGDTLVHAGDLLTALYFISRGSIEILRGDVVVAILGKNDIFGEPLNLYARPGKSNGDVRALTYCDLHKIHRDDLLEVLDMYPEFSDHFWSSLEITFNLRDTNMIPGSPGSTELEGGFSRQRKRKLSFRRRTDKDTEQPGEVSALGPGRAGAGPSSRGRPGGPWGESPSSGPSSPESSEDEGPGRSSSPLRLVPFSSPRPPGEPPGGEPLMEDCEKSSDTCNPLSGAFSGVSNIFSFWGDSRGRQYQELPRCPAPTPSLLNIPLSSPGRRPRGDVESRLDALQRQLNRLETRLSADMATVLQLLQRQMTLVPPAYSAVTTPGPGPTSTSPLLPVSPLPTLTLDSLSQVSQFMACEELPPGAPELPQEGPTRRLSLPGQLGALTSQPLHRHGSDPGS
How it was run: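 Measured: FluxOR fluorescence after thallium stimulation in U2OS cells transduced with hERG by baculovirus. Compounds pre-incubated around 10 min; medium Opti-MEM with 2% FCS. AC50 from Hill equation.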

[2] = biological target: Luciferin 4-monooxygenase (Photinus pyralis) (UniProt P08659); test: Biochemical firefly luciferase enzyme assay for NPC (AID 624030);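 note: purified P. pyralis luciferase at 10 nM with luciferin and ATP substrate; 0% = DMSO and -100% = full luciferase inhibition by PTC124 control; nearly all actives have a fitted effect of over 70% in size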
Chain of Luciferin 4-monooxygenase (Photinus pyralis) (P08659 whole entry, looked up): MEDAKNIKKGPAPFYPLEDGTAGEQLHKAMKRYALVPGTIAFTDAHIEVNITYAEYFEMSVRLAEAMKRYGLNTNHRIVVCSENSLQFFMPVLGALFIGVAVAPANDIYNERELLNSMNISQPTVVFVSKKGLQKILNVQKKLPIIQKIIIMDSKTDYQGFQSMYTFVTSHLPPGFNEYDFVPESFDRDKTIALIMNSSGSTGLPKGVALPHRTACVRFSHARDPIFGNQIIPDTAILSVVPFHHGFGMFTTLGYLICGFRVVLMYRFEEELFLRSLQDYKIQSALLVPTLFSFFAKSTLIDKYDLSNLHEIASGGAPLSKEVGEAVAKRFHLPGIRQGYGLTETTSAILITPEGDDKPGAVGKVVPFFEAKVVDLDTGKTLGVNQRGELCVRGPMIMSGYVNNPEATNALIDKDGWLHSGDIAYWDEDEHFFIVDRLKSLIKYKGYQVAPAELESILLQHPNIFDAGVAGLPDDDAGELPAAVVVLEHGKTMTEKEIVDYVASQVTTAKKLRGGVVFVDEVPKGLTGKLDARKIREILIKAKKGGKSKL
How it was run: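 Purified P. pyralis luciferase at 10 nM in 50 mM Tris Acetate (final), luminescence read within 5 minutes of enzyme addition to compounds. Activity normalised to PTC124 versus DMSO; concentration-response curves classed by r2, magnitude and activity.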

[3] = S16 Schwann cell viability assay (CellTiter-Glo assay) (AID 624031); note: nearly all actives have a fitted effect of over 70% in size; note: potency is the fitted concentration of half-maximal effect
How it was run: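 Concentration-effect curves come from CellTiter-Glo luminescence of S16 rat Schwann cells after 24 h compound exposure. Each reading was normalized to DMSO wells (0%) and wells without cells, and curves were ranked by r2 and response magnitude.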

[4] = S16 Schwann cell PMP22 intronic element firefly luciferase assay (AID 624032); note: nearly all actives have a fitted effect of over 30% in size; note: potency is the fitted concentration of half-maximal effect
How it was run: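 Rat S16 Schwann cells stably carrying firefly luciferase driven by a PMP22 intronic element, in 10% FBS, treated 24 h at 37 C. ONE-Glo luminescence normalized to PTC124 control and DMSO (0%); curves classed by r2, magnitude and activity.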

[5] = qHTS assay for small molecule agonists of the antioxidant response element (ARE) signaling pathway (AID 651741; active = well fitted activation curve with a large enough effect in the signal ratio; the % refers to the signal ratio; note: potency is the fitted concentration of half-maximal effect; for activation: % of control where 0% means no effect)
How it was run: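 HepG2 ARE-bla cells plated at 2,000 cells/well and incubated 5 h at 37 C/5% CO2 received 23 nL compound in DMSO. After 16 h at 37 C, LiveBLAzer B/G FRET substrate was applied for 2 h at room temperature and fluorescence read.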

[6] = qHTS assay for small molecule activators of the p53 signaling pathway (AID 651743; active = well fitted activation curve with a large enough effect in the signal ratio, not every such curve was filed as active; the % refers to the signal ratio; note: % of control where 0% means no effect); conditions: HCT-116 p53RE-bla, beta-lactamase FRET ratio, 16 h; stronger effect = higher value
How it was run: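 HCT-116 p53RE-bla, 4,000 cells/well; 5 h settle; cpd/DMSO 16 h, 37 C; LiveBLAzer B/G 2 h RT; fluorescence intensity.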

[7] = qHTS assay for small molecule activators of the nuclear factor-kappa B (NF-kB) signaling pathway (AID 651749; active = well fitted activation curve with a large enough effect in the signal ratio; the % refers to the signal ratio; note: % of control where 0% means no effect); conditions: NF-kB-bla ME-180 cells, beta-lactamase FRET ratio, 16 h; activation: stronger effect = higher value
How it was run: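 Incubation lasted 16 hr at 37C in 5% CO2 after 23 nL compound addition to ME-180 NF-kB-bla cells. Activation appears as beta-lactamase-mediated FRET loss.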

[8] = S16 Schwann cell PMP22 intronic element beta-lactamase assay (AID 624044; calls by dose curve;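 note: 0% = DMSO and -100% = potassium clavulanate positive control; nearly all actives have a fitted effect of over 15% in size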)
How it was run: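 Rat S16 Schwann cells with beta-Lac driven by a PMP22 intronic element, compound-treated 24 h at 37 °C. LiveBLAzer FRET B/G read: 460 nm normalized to potassium clavulanate vs DMSO; 535 nm FRET as viability; concentration-effect curves classified.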

[9] = Cell Proliferation Assay against the TMD8 Cell Line (AID 651645); conditions: TMD8 DLBCL cell line proliferation/viability; at 46.1 µM (top of the series) unless noted;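 note: cells exposed to compound for 48 h before reading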
How it was run: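 Seed log-phase TMD8 cells in RPMI containing 5% FBS, add compounds at once, incubate 48 hours at 37C. Equilibrate to room temperature, add CellTiter-Glo, read luminescence after 15 minutes and express relative to DMSO and bortezomib controls.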

[10] = Cell Proliferation Assay against the HBL1 Cell Line (AID 651646); conditions: HBL1 DLBCL cells; at 46.1 µM (top of the series) unless noted;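 note: cells exposed to compound for 48 h before reading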
How it was run: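 HBL1 ABC DLBCL cells, 500/well in RPMI with 5% FBS, treated for 48 h at 37C. Viability read by CellTiter-Glo luminescence, normalized to DMSO as 100% and 9.2 uM bortezomib as 0%.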

[11] = Cell Proliferation Assay against the TMD8 Cell Line (Caspase readout at 16 hrs) (AID 651712)
How it was run: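 TMD8 cells in RPMI with 5% FBS were treated with compound for 16 h at 37 C, then caspase 3/7 activation was read by Caspase-Glo luminescence. Percent activity was scaled to DMSO (0%) and 9.2 uM bortezomib final (100%).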

[12] = Cell Proliferation Assay against the TMD8 Cell Line (Caspase readout at 8 hrs) (AID 651713)
How it was run: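 Percent activity derived from Caspase-Glo signal, DMSO set to 0% and bortezomib (9.2 uM final) to 100%. TMD8 cells were exposed to compound for 8 h in RPMI with 5% FBS.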

[13] = biological target: Glutaminase kidney isoform, mitochondrial (Homo sapiens) (UniProt O94925); test: qHTS for Inhibitors of Glutaminase (GLS): LOPAC Validation (AID 624146); note: nearly all actives have a fitted effect of over 60% in size; note: potency is the fitted concentration of half-maximal effect
Chain of Glutaminase kidney isoform, mitochondrial (Homo sapiens) (O94925 whole entry, looked up, canonical isoform): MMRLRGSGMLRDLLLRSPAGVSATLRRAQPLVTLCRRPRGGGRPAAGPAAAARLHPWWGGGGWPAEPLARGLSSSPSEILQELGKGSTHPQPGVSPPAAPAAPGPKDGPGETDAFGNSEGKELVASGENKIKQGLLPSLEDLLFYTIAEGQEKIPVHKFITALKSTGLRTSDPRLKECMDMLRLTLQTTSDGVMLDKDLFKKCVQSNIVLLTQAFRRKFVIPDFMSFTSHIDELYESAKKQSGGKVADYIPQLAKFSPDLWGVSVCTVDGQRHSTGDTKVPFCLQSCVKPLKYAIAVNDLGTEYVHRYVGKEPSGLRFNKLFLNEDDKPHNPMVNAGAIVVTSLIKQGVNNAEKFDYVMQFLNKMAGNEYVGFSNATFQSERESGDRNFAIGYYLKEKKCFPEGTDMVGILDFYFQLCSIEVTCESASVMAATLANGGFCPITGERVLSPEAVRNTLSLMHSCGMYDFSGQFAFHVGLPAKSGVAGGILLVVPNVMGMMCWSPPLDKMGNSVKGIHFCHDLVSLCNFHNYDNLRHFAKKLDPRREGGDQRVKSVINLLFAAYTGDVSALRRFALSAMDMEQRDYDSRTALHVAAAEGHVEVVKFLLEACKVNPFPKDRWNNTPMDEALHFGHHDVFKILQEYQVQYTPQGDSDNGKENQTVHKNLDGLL
How it was run: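 hKGA in 45 mM KH2PO4 (pH 8.2), 0.02% Tween-20 with compound, then 1mM L-Glutamine (stock as added) plus glutamate oxidase/HRP/Amplex red coupling mix. Fluorescence read initially and after 30 min at RT; signal change reflects glutamate formation.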

[14] = qHTS of Trypanosoma Brucei Inhibitors: LOPAC Validation (AID 624147); note: 0% is about no effect
How it was run: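 Assay buffer: 50 mM TEA pH 7.2, 100 mM KCl, 10 mM MgCl2, 0.05% BSA, 0.01% Tween-20. Pyruvate kinase from T. brucei plus substrate met compound, then ADP (130 uM final). Luminescence was read post 45 min RT.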

[15] = biological target: Glucagon-like peptide 1 receptor (Homo sapiens) (UniProt P43220); test: qHTS of GLP-1 Receptor Agonists: LOPAC Validation (AID 624148);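 note: 0% is about no effect; higher luminescence signal means agonism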
Chain of Glucagon-like peptide 1 receptor (Homo sapiens) (P43220 whole entry, looked up): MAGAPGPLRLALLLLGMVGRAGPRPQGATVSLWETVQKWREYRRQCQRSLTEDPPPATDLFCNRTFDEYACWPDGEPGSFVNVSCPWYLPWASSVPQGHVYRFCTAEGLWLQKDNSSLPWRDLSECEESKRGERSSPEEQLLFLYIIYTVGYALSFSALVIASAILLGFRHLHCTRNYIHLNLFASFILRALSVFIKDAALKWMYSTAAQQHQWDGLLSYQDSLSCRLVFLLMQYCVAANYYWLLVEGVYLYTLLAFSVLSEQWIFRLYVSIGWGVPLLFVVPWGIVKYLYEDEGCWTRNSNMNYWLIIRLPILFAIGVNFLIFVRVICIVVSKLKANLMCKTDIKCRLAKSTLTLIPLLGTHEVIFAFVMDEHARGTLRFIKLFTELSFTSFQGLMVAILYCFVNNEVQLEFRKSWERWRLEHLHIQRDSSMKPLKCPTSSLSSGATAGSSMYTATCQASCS
How it was run: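 HEK293 cells stably co-expressing GLP-1R and a cAMP-responsive luciferase reporter, plated 12 hours before compound, then incubated 4-6 hr at 37 deg C. Luminescence read 12 min after detection reagent.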

[16] = qHTS of Nrf2 Activators: LOPAC Validation (AID 624149); note: 0% is about no effect
How it was run: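 ARE reporter activation measured in AREc32 firefly luciferase cells after 24 hr compound exposure; Steady-Glo luminescence.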

[17] = HTS Assay for Allosteric Antagonists of the Human D2 Dopamine Receptor: Hit Validation in HTRF (AID 624455);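 note: stable D1 dopamine receptor cell line scored for blocking the D1 response; % is set by controls: 0 for no effect and ±100 for the full control effect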
How it was run: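 Signal from an HTRF read-out in D1-expressing stable cells gave hit activity as inhibition of the D1 response.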

CC(O)COc1ccccc1 (stereo unspecified)
inactive: Potency [1] | Potency [2] | Potency [3] | Potency [4] | Potency [5] | activation [6] 2.15% | activation [7] -2.71%

O=c1cc(CO)occ1O
inactive: Potency [1] | Potency [3]

COc1ccc2c(c1)C(=O)N(CCc1ccc(S(=O)(=O)NC(=O)NC3CCCCC3)cc1)C(=O)C2(C)C
inactive: Potency [1] | Potency [2] | Potency [3] | Potency [8]

Oc1cn2c(n1)Nc1ccc(Cl)c(Cl)c1C2
87.9%: viability (% of control) [9]
58.4%: viability, percent of control [10]
inactive: Potency [1] | Potency [2] | Potency [3] | Potency [11] | Potency [12]

Nc1ccc(S(=O)(=O)Nc2nccs2)cc1
inactive: Potency [1] | Potency [2] | Potency [3] | Potency [4] | Potency [5] | activation [6] -5.45% | activation [7] 0.351%

O=c1[nH]c(=O)c2[nH]c(=O)[nH]c2[nH]1
inactive: Potency [1] | Potency [2] | Potency [4]

CCCCN1CCCC[C@H]1C(=O)Nc1c(C)cccc1C
inactive: Potency [1] | Potency [2] | Potency [4] | Potency [8]

Oc1ccc(C(O)CNCCCCCCNCC(O)c2ccc(O)c(O)c2)cc1O (stereo unspecified)
inactive: Potency [1] | Potency [2] | Potency [8]

CCN(CC)CCCC(C)Nc1c2ccc(Cl)cc2nc2ccc(OC)cc12 (stereo unspecified)
active: Potency [1] 14.1 µM and 11.2 µM
inactive: Potency [13] | outcome [14] | outcome [15]

O=C1c2c(O)cccc2Cc2cccc(O)c21
inactive: Potency [1] | Potency [3] | Potency [4] | Potency [5] | activation [6] -1.03%

Cn1c(=O)c2c(ncn2CC2OCCO2)n(C)c1=O
inactive: Potency [1] | Potency [4]

O=C(O)c1ccccc1-c1ccc(C(F)(F)F)cc1
inactive: Potency [1] | Potency [3] | Potency [4]

CN(C)CCN(Cc1ccccc1)c1ccccn1
inactive: Potency [3] | Potency [4] | Potency [8]
active: Potency [1] 12.6 µM

C[C@@H]1CN(c2c(F)c(F)c3c(=O)c(C(=O)O)cn(C4CC4)c3c2F)C[C@H](C)N1
inactive: Potency [1] | Potency [3] | Potency [4]

C[C@H]1O[C@@H](n2cc(F)c(=O)[nH]c2=O)[C@H](O)[C@@H]1O
inactive: Potency [1] | Potency [3] | Potency [4]

CCCCCCCCCCCCOS(=O)(=O)O
inactive: Potency [1] | Potency [3] | Potency [4] | Potency [8] | Potency [5]

CC(C)(C)c1onc(OCP(=O)(O)O)c1CC(N)C(=O)O (stereo unspecified)
inactive: Potency [1] | Potency [13] | outcome [14] | outcome [15] | outcome [16] | outcome [17]

CCCCOC(=O)c1ccc(O)cc1
active: Potency [5] 30.6 µM
inactive: Potency [1] | Potency [3] | Potency [4] | Potency [8] | activation [6] 1.4% and -3.01%

CCN(CC)CCSC(=O)C(c1ccccc1)c1ccccc1
active: Potency [1] 2.51 µM and 4.47 µM
inactive: Potency [3] | Potency [4] | Potency [8]

OCc1cc(C(O)CNCCCCCCOCCCCc2ccccc2)ccc1O (stereo unspecified)
inactive: Potency [8] | Potency [13] | outcome [14] | outcome [15] | outcome [17]
active: Potency [1] 4.47 µM and 3.55 µM | Potency [3] 20.3 µM

CC(C(O)c1ccc(O)cc1)N1CCC(Cc2ccccc2)CC1 (stereo unspecified)
inactive: Potency [13] | outcome [14] | outcome [15] | outcome [17]
active: Potency [1] 1.12 µM and 501 nM | Potency [4] 25.6 µM

Cc1c(Cl)cccc1Nc1ccccc1C(=O)O
inactive: Potency [1] | Potency [3] | Potency [4]

CCOc1ccc2ccccc2c1C(=O)N[C@@H]1C(=O)N2[C@@H]1SC(C)(C)[C@@H]2C(=O)O
inactive: Potency [1] | Potency [3] | Potency [8]

Cc1cc(N)c2ccccc2[n+]1CCCCCCCCCC[n+]1c(C)cc(N)c2ccccc21
inactive: Potency [1] | Potency [13] | outcome [14] | outcome [15] | outcome [17]
active: Potency [4] 3.46 µM

CCN(CC)C(C)CN1c2ccccc2Sc2ccccc21 (stereo unspecified)
inactive: outcome [14] | outcome [15] | outcome [17]
active: Potency [1] 7.94 µM | Potency [13] 11.2 µM
